Laboratory results as given in the supplement of paper PMC9694430.
Where “and” joins values, the source holds several entries; their conditions need not be identical. Equal entries are not always repeated. Structures can show the parent of a compound that is named as a salt.

Columns and labels:
Experiment in all cases: thermal shift delta Tm vs DMSO control; higher = stronger stabilization (binding)
Conditions in all cases: 12.5 µM; protein concentration 2 µM
LOC_OS02G45750-cb003 = test system: LOC_OS02G45750-cb003
In short: (§1)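 Rice kinase domain constructs, made in E. coli and purified, were placed in 96-well plates at 2 μM in 19.5 μl of 100 mM potassium phosphate pH 7.5, 150 mM NaCl, 10% glycerol and 5 × SYPRO Orange, with compound in DMSO. A temperature ramp from 25°C to 95°C at 0.05°C/s was used for differential scanning fluorimetry. The melting temperature shift is a triplicate mean compared with DMSO-only protein, derived from Boltzmann fits.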

LOC_OS02G54510-cb004 = test system: LOC_OS02G54510-cb004
In short: as §1

LOC_OS03G04050-cb001 = test system: LOC_OS03G04050-cb001
In short: as §1

LOC_OS03G12390-cb001 = test system: LOC_OS03G12390-cb001
In short: as §1

LOC_OS03G27990-cb004 = test system: LOC_OS03G27990-cb004
In short: as §1

LOC_OS03G50450-cb001 = test system: LOC_OS03G50450-cb001
In short: as §1

LOC_OS03G50810-cb003 = test system: LOC_OS03G50810-cb003
In short: as §1

LOC_OS04G35114-cb001 = test system: LOC_OS04G35114-cb001
In short: as §1

LOC_OS04G38480-cb003 = test system: T1, LOC_OS04G38480-cb003
T1 sequence (whole entry): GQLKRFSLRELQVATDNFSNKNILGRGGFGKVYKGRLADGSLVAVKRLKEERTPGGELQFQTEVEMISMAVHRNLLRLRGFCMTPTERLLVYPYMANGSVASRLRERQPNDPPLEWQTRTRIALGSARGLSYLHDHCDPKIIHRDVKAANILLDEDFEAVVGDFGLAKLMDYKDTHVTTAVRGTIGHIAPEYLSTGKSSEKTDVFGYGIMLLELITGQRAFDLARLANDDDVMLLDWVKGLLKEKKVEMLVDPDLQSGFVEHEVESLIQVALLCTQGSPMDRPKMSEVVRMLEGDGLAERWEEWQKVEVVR
In short: as §1

LOC_OS04G41100-cb001 = test system: T2, LOC_OS04G41100-cb001
T2 sequence (whole entry): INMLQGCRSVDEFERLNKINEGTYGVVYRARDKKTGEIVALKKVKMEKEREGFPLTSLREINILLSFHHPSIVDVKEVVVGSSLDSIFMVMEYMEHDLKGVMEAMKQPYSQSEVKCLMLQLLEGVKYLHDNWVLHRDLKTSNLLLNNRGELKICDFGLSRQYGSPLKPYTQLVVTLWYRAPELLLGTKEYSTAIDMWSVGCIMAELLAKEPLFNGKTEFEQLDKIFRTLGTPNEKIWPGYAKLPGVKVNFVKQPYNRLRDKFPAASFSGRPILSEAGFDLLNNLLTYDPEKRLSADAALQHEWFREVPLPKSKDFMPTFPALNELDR
In short: as §1

LOC_OS04G57630-cb004 = test system: LOC_OS04G57630-cb004
In short: as §1

LOC_OS05G07850-cb002 = test system: LOC_OS05G07850-cb002
In short: as §1

LOC_OS05G16824-cb004 = test system: LOC_OS05G16824-cb004
In short: as §1

LOC_OS05G28520-cb001 = test system: LOC_OS05G28520-cb001
In short: as §1

LOC_OS05G30820-cb001 = test system: LOC_OS05G30820-cb001
In short: as §1

LOC_OS05G43570-cb004 = test system: LOC_OS05G43570-cb004
In short: as §1

LOC_OS06G16330-cb003 = test system: LOC_OS06G16330-cb003
LOC_OS06G16330-cb003, sequence (as listed by the source): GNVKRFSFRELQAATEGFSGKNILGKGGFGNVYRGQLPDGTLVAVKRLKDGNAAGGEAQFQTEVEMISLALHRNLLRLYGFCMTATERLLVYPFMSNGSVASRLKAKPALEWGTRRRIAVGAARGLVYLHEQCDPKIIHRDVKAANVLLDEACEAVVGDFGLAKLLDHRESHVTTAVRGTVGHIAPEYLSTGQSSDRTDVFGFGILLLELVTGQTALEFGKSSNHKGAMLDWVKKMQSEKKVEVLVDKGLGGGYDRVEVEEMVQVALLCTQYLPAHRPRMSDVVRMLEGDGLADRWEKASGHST
In short: as §1

LOC_OS06G22820-cb001 = test system: T3, LOC_OS06G22820-cb001
T3 sequence (whole entry): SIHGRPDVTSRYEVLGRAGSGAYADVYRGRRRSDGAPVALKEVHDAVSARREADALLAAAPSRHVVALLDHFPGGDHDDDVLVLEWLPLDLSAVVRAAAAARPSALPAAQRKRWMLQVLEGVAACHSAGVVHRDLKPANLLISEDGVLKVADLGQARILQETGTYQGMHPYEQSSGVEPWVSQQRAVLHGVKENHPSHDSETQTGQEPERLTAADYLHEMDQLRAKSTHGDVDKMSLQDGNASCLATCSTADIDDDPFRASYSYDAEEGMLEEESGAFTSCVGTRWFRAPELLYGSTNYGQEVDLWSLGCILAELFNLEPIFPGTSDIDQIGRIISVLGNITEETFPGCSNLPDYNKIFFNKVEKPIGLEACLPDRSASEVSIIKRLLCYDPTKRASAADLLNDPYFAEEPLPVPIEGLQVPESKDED
In short: as §1

LOC_OS07G06570-cb004 = test system: LOC_OS07G06570-cb004
In short: as §1

LOC_OS07G07230-cb001 = test system: LOC_OS07G07230-cb001
In short: as §1
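Further: purified Escherichia coli-expressed rice kinase domain construct.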

Compound | thermal shift delta Tm (LOC_OS02G45750-cb003) | thermal shift delta Tm (LOC_OS02G54510-cb004) | thermal shift delta Tm (LOC_OS03G04050-cb001) | thermal shift delta Tm (LOC_OS03G12390-cb001) | thermal shift delta Tm (LOC_OS03G27990-cb004) | thermal shift delta Tm (LOC_OS03G50450-cb001) | thermal shift delta Tm (LOC_OS03G50810-cb003) | thermal shift delta Tm (LOC_OS04G35114-cb001) | thermal shift delta Tm (LOC_OS04G38480-cb003) | thermal shift delta Tm (LOC_OS04G41100-cb001) | thermal shift delta Tm (LOC_OS04G57630-cb004) | thermal shift delta Tm (LOC_OS05G07850-cb002) | thermal shift delta Tm (LOC_OS05G16824-cb004) | thermal shift delta Tm (LOC_OS05G28520-cb001) | thermal shift delta Tm (LOC_OS05G30820-cb001) | thermal shift delta Tm (LOC_OS05G43570-cb004) | thermal shift delta Tm (LOC_OS06G16330-cb003) | thermal shift delta Tm (LOC_OS06G22820-cb001) | thermal shift delta Tm (LOC_OS07G06570-cb004) | thermal shift delta Tm (LOC_OS07G07230-cb001)
CCn1c(=O)c(-c2cc[nH]n2)cc2c(C)nc(N)nc21 | 0.15 °C | 0.22 °C | 0.35 °C | 0.21 °C | 0.09 °C | 0.05 °C | 0.28 °C | 0.94 °C | 0.82 °C | 0.15 °C | 0.11 °C | 3 °C | -1.71 °C | 0.22 °C | 0.35 °C | -0.07 °C | 0.86 °C | 0.06 °C | 0.51 °C | 0.61 °C
C[C@H]1CNCCCN1S(=O)(=O)c1cccc2cncc(F)c12 [Ripasudil (K-115) hydrochloride dihydrate] | 0.9 °C | -0.02 °C | 0.39 °C | 0.39 °C | 0.16 °C | 0.22 °C | 0.68 °C | 0.3 °C | 1.26 °C | 0.24 °C | 0.43 °C | 3.53 °C | -0.98 °C | 0.51 °C | 0.26 °C | 0.76 °C | 0.41 °C | 0.46 °C | 0.19 °C | 0.2 °C
CO[C@H]1C[C@@H]2CC[C@@H](C)[C@@](O)(O2)C(=O)C(=O)N2CCCC[C@H]2C(=O)O[C@H]([C@H](C)C[C@@H]2CC[C@@H](OC(=O)C(C)(CO)CO)[C@H](OC)C2)CC(=O)[C@H](C)/C=C(\C)[C@@H](O)[C@@H](OC)C(=O)[C@H](C)C[C@H](C)/C=C/C=C/C=C/1C | 0.69 °C | -0.04 °C | 0.5 °C | -0.26 °C | 0.07 °C | 0.44 °C | -0.05 °C | -0.13 °C | 1.42 °C | 0.7 °C | -0.25 °C | 0.18 °C | -4.25 °C | 0.46 °C | 0.38 °C | 0.24 °C | -0.27 °C | 0.76 °C | 0.91 °C | 0.12 °C
CC1=C(C(=O)Nc2ccc3[nH]ncc3c2)C(c2ccc(F)cc2)NC(=O)N1 (stereo not given) | 0.98 °C | 0.18 °C | 0.57 °C | 0.72 °C | 0.46 °C | 0.58 °C | 0.64 °C | 0.48 °C | 1.84 °C | 0.33 °C | 0.17 °C | 1.88 °C | -1.25 °C | 0.01 °C | 0 °C | 1.03 °C | 1.01 °C | 0.88 °C | 1.97 °C | 0.55 °C
CCN1CCN(Cc2ccc(C(=O)Nc3ccc(C)c(Oc4ccc5c(c4)CC(=O)N5)c3)cc2C(F)(F)F)CC1 | 1.5 °C | 0.41 °C | 0.79 °C | 0.12 °C | 0.67 °C | 1.13 °C | 0.7 °C | 1.2 °C | 1.7 °C | 0.5 °C | 0.33 °C | -0.13 °C | 2.03 °C | 0.4 °C | 0.41 °C | 0.42 °C | 0.43 °C | 0.56 °C | 0.16 °C | 0.28 °C
COc1ccc(-c2cc3nccn3c(Nc3ncccc3C(N)=O)n2)cc1OC | 1.94 °C | 0.42 °C | 0.72 °C | 6.82 °C | 0.56 °C | 1.07 °C | 1.24 °C | 1.36 °C | 1.69 °C | 1.04 °C | 1.09 °C | 10.1 °C | -0.07 °C | 0.66 °C | 0.59 °C | 0.69 °C | 4.18 °C | 0.82 °C | 0.73 °C | 0.38 °C
Cc1cnc(-c2cnc(NCCNc3ccc(C#N)cn3)nc2-c2ccc(Cl)cc2Cl)[nH]1 | 1.15 °C and 1.22 °C | 0.15 °C and -0.03 °C | 0.11 °C and 0.6 °C | 0.22 °C and 0.78 °C | 0.17 °C and 0.28 °C | -0.06 °C and 0.47 °C | 0.98 °C and 1.26 °C | 0.11 °C and 0.59 °C | 0.39 °C and 1.23 °C | 0.54 °C and 0.66 °C | -0.09 °C and 0.72 °C | 4.65 °C and 4.93 °C | 1.04 °C and 0.06 °C | 0.2 °C and 0.82 °C | 0.54 °C and 0.26 °C | 0.69 °C and 1.04 °C | -0.09 °C and -0.17 °C | 0.67 °C and 1.04 °C | 0.67 °C and 1.49 °C | 0.25 °C and -0.23 °C
CC(C)N(CCC(=O)c1ccc2ccccc2c1)Cc1ccccc1 | -0.52 °C | -0.55 °C | 0.06 °C | -6.73 °C | -1 °C | 0.58 °C | -1.55 °C | -1.2 °C | 0.27 °C | 2.52 °C | 0.41 °C | 4.18 °C | -2.65 °C | -0.95 °C | -1.16 °C | -0.34 °C | -1.31 °C | -1.34 °C | 0.13 °C | 0.23 °C
C=CC(=O)Nc1ccc2ncnc(Nc3ccc(OCc4cccc(F)c4)c(Cl)c3)c2c1 | 2.15 °C | 0.29 °C | 1.39 °C | 2.82 °C | 1.09 °C | 1.56 °C | 1.76 °C | 1.62 °C | 4.58 °C | 1.61 °C | 2.39 °C | 1.81 °C | 3.11 °C | 1.71 °C | 0.87 °C | 2.77 °C | 1.04 °C | 2.98 °C | 1.79 °C | -0.18 °C
CCN(CC)CCNC(=O)c1c(C)[nH]c(/C=C2\C(=O)Nc3ccc(-c4csc(-c5ccccc5)n4)cc32)c1C [Amcasertib (BBI503)] | 0 °C | 0.74 °C | 0.42 °C | 0.16 °C | 0.77 °C | 1.61 °C | 7.41 °C | 15 °C | 1.78 °C | 0.78 °C | 2.36 °C | 10.8 °C | 12.7 °C | 2.76 °C | 0.34 °C | 0 °C | 6.16 °C | 0.72 °C | 1.73 °C | 0.75 °C
FC(F)(F)c1ccc(CNc2ccc(Cc3c[nH]c4ncc(Cl)cc34)cn2)cn1 [Pexidartinib (PLX3397)] | 6.87 °C | 0.69 °C | 0.27 °C | 2.08 °C | 0.52 °C | 0.54 °C | 1.63 °C | 9.82 °C | 4.16 °C | 0.51 °C | 1.53 °C | 8.75 °C | 5.17 °C | 1.46 °C | 0.74 °C | 0.8 °C | 8.9 °C | 0.41 °C | 0.14 °C | -0.31 °C
CC(C)n1nc(-c2cc3cc(O)ccc3[nH]2)c2c(N)ncnc21 [Torkinib (PP242)] | 1.42 °C | 0.85 °C | 0.29 °C | 2.95 °C | 0.64 °C | 0.48 °C | 0.71 °C | 5.09 °C | 1.25 °C | 0.2 °C | 0.41 °C | 5.09 °C | -3.24 °C | 0.21 °C | 0.67 °C | 0.33 °C | 1.93 °C | 0.42 °C | 0.62 °C | 0.14 °C
